Screening data: PubChem BioAssay, National Center for Advancing Translational Sciences (NCATS)
Shown are actives, neighbours in structure and some others; about 0.71% of the full set was active somewhere.
PI4K2A block: PI4K2A (human) kinase inhibition. Q9BTU6. purified PI4K2A, ADP-Glo luminescence, 1 h; active compounds read low. activity change, negative = inhibition, % at 76.9 µM. 420,000 compounds, 0.13% hits; in the data active means activity change below about -50%; inconclusive means mostly about -30% to -49%;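 further: -100% = wells without enzyme as full effect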
Target sequence (Q9BTU6 whole entry, looked up): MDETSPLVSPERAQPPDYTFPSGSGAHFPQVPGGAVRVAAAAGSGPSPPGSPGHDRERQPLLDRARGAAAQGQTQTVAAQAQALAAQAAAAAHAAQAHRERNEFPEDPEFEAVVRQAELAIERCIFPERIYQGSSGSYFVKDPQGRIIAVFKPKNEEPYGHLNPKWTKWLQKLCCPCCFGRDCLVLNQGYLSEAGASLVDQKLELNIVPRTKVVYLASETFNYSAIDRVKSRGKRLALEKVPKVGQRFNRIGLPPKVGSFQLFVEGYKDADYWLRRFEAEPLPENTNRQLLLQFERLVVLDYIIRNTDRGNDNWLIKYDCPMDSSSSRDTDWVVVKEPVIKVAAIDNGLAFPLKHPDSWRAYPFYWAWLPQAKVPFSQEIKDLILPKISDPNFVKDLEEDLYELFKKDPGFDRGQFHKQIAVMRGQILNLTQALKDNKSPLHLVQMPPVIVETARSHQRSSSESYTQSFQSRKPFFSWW
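ADP-Glo luminescence measured ADP generated by PI4K2A enzyme (4 ug/mL before mixing) with 1.2 mM PI substrate (pre-mix) and 300 microM ATP (pre-mix). Tris pH7.5 buffer with MgCl2, Triton X-100; 1 h reaction at ambient temperature.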
USP2a block: blocks human ubiquitin-specific protease USP2a | 330,000 compounds, 0.01% hits | USP2 core, Ub-CHOP2 coupled fluorogenic reporter, 485/531 | Potency, µM (series often up to 38.3 µM), inactives show at the highest dose activity change, negative = inhibition, hits mostly inhibitors;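 further: potency means the concentration at half of the fitted maximal effect; plate controls were DMSO wells for no effect and full inhibition by NEM control for full effect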
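USP2 core (10nM final) preincubated 30min RT with compound in 20mM Tris-HCl pH 8.0, 2mM CaCl2, 2mM beta-mercaptoethanol, 0.05% CHAPS; 25nM Ub-CHOP2 plus 25nM reporter substrate added, fluorescence (Ex485/Em531) read after 60min.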
FBPA coupling cs: inhibits coupling enzyme system, counter-screen for aldolase hits; coupling enzyme system counterscreen, AmpLite Red fluorescence; AID 2472; activity change, negative = inhibition, % at 58.2 µM, hits read low; 290,000 compounds, 0.67% hits; in the data active means activity change below about -30%
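Final compound at 57.5 uM, incubated 10 min at RT with coupling enzyme reagent (glyceraldehyde-3-phosphate), then 20 min with substrate and AmpLite Red detection. Fluorescence read at 525/598 nm; tests interference with the coupling assay, not aldolase inhibition.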
Eya2 inh: inhibitors of human Eya2 phosphatase activity; O00167; AID 488837; recombinant Eya2, OMFP fluorescence dephosphorylation (OMFP is methylfluorescein phosphate); Potency, µM (highest dose often 76.9 µM), inactives show at the highest dose activity, negative = inhibition, hits mostly inhibitors; 330,000 compounds, 0.006% hits; further: potency means the concentration at half of the fitted maximal effect
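Eya2 protein (added as 0.2 uM solution) was preincubated with compound for 10 min at ambient temperature in 50 mM HEPES pH 7.5, 50 mM NaCl, 5 uM MgCl2, 0.05% BSA, 1 mM DTT. OMFP (added at 50 uM) then reacted 10 min; fluorescence read at 485/525 nm.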
GALK inh: blocks human galactokinase activity; 270,000 compounds, 0.007% hits; Potency, µM (highest dose often 57.5 µM), for inactives: at the highest dose activity change, negative = inhibition, most hits filed as inhibitors; Purified GALK, Kinase-Glo residual ATP luminescence; further: potency means the concentration at half of the fitted maximal effect
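Human GALK (5 nM) with 35 uM ATP and 100 uM galactose in 20 mM HEPES pH 8.0, 5 mM MgCl2, 60 mM NaCl, 1 mM DTT, 0.01% BSA. After 1 h at room temperature, leftover ATP was read by Kinase-Glo Plus luminescence.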
USP1 inh: blocks the human USP1/UAF1 deubiquitinase complex. Potency, µM (titrated, usually from 57.1 µM), for inactives: at the top dose activity change, negative = inhibition, hits mostly inhibitors. 390,000 compounds, 0.23% hits. recombinant USP1/UAF1, Ub-Rhodamine cleavage fluorescence. O94782; further: potency means the concentration at half of the fitted maximal effect; nearly all actives have a fitted effect of over 60% in size
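High-throughput fluorogenic screen: 1nM USP1/UAF1 complex, Ub-Rho substrate 150nM final, 50mM HEPES pH 7.8 with 0.5mM EDTA, 0.1 mg/ml BSA, 1mM TCEP and 0.01% Tween-20.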
* = called active by the depositor; ! = not active in a repeat. Unless noted, the call rests on the fitted dose curve; in most records, active means well fitted curve in the direction sought with a large enough effect; inconclusive means small, poorly fitted or top-dose-only effect, or another doubt; inactive means no such curve, though single readings can be large; an effect the other way counts as inactive or inconclusive. Unless noted, on the % scale 0 is the no-effect control and ±100 the full control effect.

What do the screens show for `Cc1[nH][nH]c(=O)c1C(c1ccc(-c2ccc(Cl)cc2Cl)o1)c1c(C)[nH][nH]c1=O`?
USP2a block: 0%; FBPA coupling cs: -58*; Eya2 inh: 23%; GALK inh: -5%

Results for COC(=O)c1ccc(-c2ccc(C(c3c(C)[nH][nH]c3=O)c3c(C)[nH][nH]c3=O)o2)cc1 ?
PI4K2A block: -7; USP2a block: 5%; FBPA coupling cs: -45*; Eya2 inh: 21%; GALK inh: 0%; USP1 inh: 28µM*

What do the screens show for `C/C(Cn1cnc([N+](=O)[O-])n1)=N\NC(=O)c1ccc(F)cc1`?
PI4K2A block: 1; USP2a block: 3%; FBPA coupling cs: -7; Eya2 inh: 0%; GALK inh: -3%; USP1 inh: -8%

How did Cc1ccccc1-c1cc2c(nn1)-c1ccccc1C2=O do in these assays?
PI4K2A block: inconclusive; USP2a block: 0%; FBPA coupling cs: -39*; Eya2 inh: 4%; GALK inh: 5%; USP1 inh: 32µM*

What do the screens show for `O=[N+]([O-])c1ccc(C2CCCC/C2=N/OCc2ccccc2F)c([N+](=O)[O-])c1` (centres undefined)?
PI4K2A block: -1; USP2a block: -2%; FBPA coupling cs: 0; Eya2 inh: -5%; GALK inh: -1%; USP1 inh: -17%

How did COC(=O)C1=C(C(=O)OC)[C@@H]2Nc3ccccc3[C@@]23C[C@@H](C(=O)OC)N(S(=O)(=O)c2ccc(C#N)cc2)C3=N1 do in these assays?
FBPA coupling cs: 0

Results for CC1CCCN(C2=C(NS(=O)(=O)c3ccc(Cl)cc3)C(=O)c3ccccc3C2=O)C1 (centres undefined) ?
PI4K2A block: inconclusive; USP2a block: 0%; FBPA coupling cs: -40*; Eya2 inh: 6%; GALK inh: 2%; USP1 inh: inconclusive

What do the screens show for `CCCN(Cc1ccc(N(C)C)cc1)CC1CC1`?
PI4K2A block: 4; USP2a block: 0%; FBPA coupling cs: -50*; Eya2 inh: -16%; GALK inh: -1%; USP1 inh: -16%

Results for Oc1cccc(/C=N/NC(=S)NCCN2CCOCC2)c1O ?
PI4K2A block: -11; USP2a block: 2%; FBPA coupling cs: -34*; Eya2 inh: 3%; GALK inh: 9%; USP1 inh: -14%

How did CCOC(=O)N/N=C1/C[C@@H](O)[C@@H](O)[C@@H]2[C@@H]3C(=O)N([C@@H](C)c4ccccc4)C(=O)[C@H]3CC[C@H]12 do in these assays?
FBPA coupling cs: 1

How did CC1N(C)c2cccc3cccc(c23)N1C do in these assays?
PI4K2A block: -7; USP2a block: 1%; FBPA coupling cs: -30; Eya2 inh: 2%; GALK inh: -1%; USP1 inh: inconclusive

Results for CNC[C@H](O)[C@@H](O)[C@H](O)[C@H](O)CO ?
PI4K2A block: 1

How did Cc1ccc(-c2ccccc2C#N)cc1 do in these assays?
PI4K2A block: -2

Results for COc1ccc(C2CC(O)(c3ccccc3)Oc3cc(OC)c(OC)c(OC)c32)cc1 (centres undefined) ?
PI4K2A block: 0; USP2a block: 1%; FBPA coupling cs: -39*!; Eya2 inh: -4%; GALK inh: 0%; USP1 inh: -29%

What do the screens show for `C#CCOCCOCCOCCNc1nc(N2CCOCC2)nc(N2CCN(C(=O)CCCCCCCCCCNC(=O)[C@H]([C@@H](C)CC)n3cc(CCCCN=C(N)N)nn3)CC2)n1`?
PI4K2A block: -2; USP2a block: -4%; Eya2 inh: -17%; USP1 inh: inconclusive

What do the screens show for `CCOc1cc2c(C#N)c(N3CCCC3)nc(N)c2c(N)n1`?
PI4K2A block: 5; USP1 inh: -26%

What do the screens show for `COc1ccc(C2CC(O)(c3ccccc3)Oc3cc(C)c(Cl)c(C)c32)cc1` (centres undefined)?
FBPA coupling cs: -2

Results for CCN(Cc1ccncc1)Cc1c(O)ccc2cc(Br)ccc12 ?
PI4K2A block: -6; USP2a block: -3%; FBPA coupling cs: -54*; Eya2 inh: -6%; GALK inh: -1%; USP1 inh: -24%

What do the screens show for `COc1ccc(C(=O)O/N=C(\N)c2ccccn2)cc1`?
PI4K2A block: -90*; USP2a block: -1%; FBPA coupling cs: -1; Eya2 inh: 3%; GALK inh: inconclusive; USP1 inh: -22%

How did CC(=O)O[C@H]1CC[C@@]2(C)C(=CC[C@@H]3[C@@H]2CC[C@]2(C)C(C(C)=O)=CC[C@@H]32)C1 do in these assays?
PI4K2A block: 3

What do the screens show for `C=C1C=C(Br)C2(OCCCO2)[C@H]2OC12` (some centres undefined)?
FBPA coupling cs: -2

Results for COc1cccc(C2=CC(c3ccc(N(C)C)cc3)n3ncnc3N2)c1 (centres undefined) ?
USP2a block: 0%; FBPA coupling cs: -35*; Eya2 inh: 22%; GALK inh: 6%

Results for CC(C)(C)NC(=O)NC(=O)CN1CCc2ccccc21 ?
PI4K2A block: -9; USP2a block: -1%; FBPA coupling cs: -39*; Eya2 inh: -4%; GALK inh: 2%; USP1 inh: -8%

What do the screens show for `COc1cc(C(C#N)N2CCOCC2)ccc1O` (centres undefined)?
PI4K2A block: 3; USP2a block: 1%; FBPA coupling cs: -35*; Eya2 inh: 14%; GALK inh: 2%; USP1 inh: -22%

How did COC(=O)c1c(NS(=O)(=O)c2ccccc2)csc1C do in these assays?
PI4K2A block: -1; USP2a block: 1%; FBPA coupling cs: -34*; Eya2 inh: -4%; GALK inh: 7%; USP1 inh: 1%

What do the screens show for `O=c1cc(-c2ccccc2O)oc2cc(O)ccc12`?
FBPA coupling cs: 5

What do the screens show for `CCOC(=O)c1sc(N)c(C(N)=O)c1C`?
PI4K2A block: 7; USP2a block: 3%; FBPA coupling cs: -33*; Eya2 inh: -5%; GALK inh: 10%; USP1 inh: -24%

Results for COC1=C(c2ccccc2)C(=O)c2ccccc2C1=O ?
PI4K2A block: -23; USP2a block: 0%; FBPA coupling cs: -33*; Eya2 inh: -9%; USP1 inh: 14µM*

How did CCOC(=O)C1CCN(c2ccc(-c3cccs3)nn2)CC1 do in these assays?
PI4K2A block: -69*; USP2a block: 2%; FBPA coupling cs: 3; Eya2 inh: 9%; GALK inh: 19%; USP1 inh: -7%
